This is a sample that favours compounds with a hit; in the whole collection about 19% have one here.
DT40 TDP1 no CPT: qHTS for Inhibitors of human tyrosyl-DNA phosphodiesterase 1 (TDP1): qHTS in cells in absence of CPT; DT40 Tdp1-/- hTDP1 cells, no CPT, ATP luminescence, 48 h; Potency, µM (doses to about 46.2 µM), without a hit: top-dose activity change, negative = growth inhibition, most hits filed as inhibitors; 15% of 420,000 active; AID 686978, 2013; note: potency is the fitted concentration of half-maximal effect; % is set by controls: 0 for no effect and ±100 for the full control effect; nearly all actives have a fitted effect of over 55% in size
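DT40 Tdp1-/-;hTDP1 cells, no CPT (DMSO vehicle only), 400 cells/well; compounds pin-transferred; ≥48 hr, 37 °C; CellTiter-Glo 30 min RT dark, luminescence read.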
DT40 TDP1 CPT: growth inhibition of DT40 Tdp1-/-;hTDP1 cells with camptothecin (screen for TDP1 inhibitors); chicken DT40 Tdp1-/-;hTDP1 cells + 20 nM CPT, ATP luminescence, 48 h; Potency, µM (doses to about 46.2 µM), for inactives: top-dose activity change, negative = growth inhibition, hits mostly inhibitors; 12% of 420,000 active; AID 686979; note: potency is the fitted concentration of half-maximal effect; % is set by controls: 0 for no effect and ±100 for the full control effect; nearly all actives have a fitted effect of over 55% in size
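Cell growth measured by CellTiter-Glo luminescence after a minimum 48 h, 37 C compound exposure with 20 nM CPT in Tdp1-knockout DT40 cells stably expressing hTDP1, seeded 400/well; qHTS titration format.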
HepG2 tox: counter-screen for TGF-b inhibitors: cytotoxicity in HepG2 cells; 0.76% of 410,000 active; HepG2 CAGA-GFP viability, ATP luminescence, 18 h; Potency, µM (highest dose often 46.1 µM), without a hit: at the top dose activity change, negative = cytotoxicity, most hits filed as cytotoxic; note: potency is the fitted concentration of half-maximal effect
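CellTiter-Glo luminescence gave cytotoxicity after 18 hours at 37 degrees C. The cells were HepG2 CAGA-GFP in 1% FBS DMEM, stimulated with 500 pg/mL TGF-beta after compound addition. %Activity was normalised to no-cell wells (complete cell-killing) and DMSO (no toxicity), and curves were fitted and classified.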
TDP1 inh: TDP1 (human) enzyme inhibition. Q9NUW8. recombinant TDP1, AlphaScreen DNA substrate cleavage. Potency, µM (titrated, usually from 130 µM), for inactives: at the top dose activity change, negative = inhibition, hits mostly inhibitors. 0.28% of 350,000 active; note: potency is the fitted concentration of half-maximal effect; % is set by controls: 0 for no effect and ±100 for the full control effect; nearly all actives have a fitted effect of over 40% in size
Target sequence (Q9NUW8 whole entry, looked up): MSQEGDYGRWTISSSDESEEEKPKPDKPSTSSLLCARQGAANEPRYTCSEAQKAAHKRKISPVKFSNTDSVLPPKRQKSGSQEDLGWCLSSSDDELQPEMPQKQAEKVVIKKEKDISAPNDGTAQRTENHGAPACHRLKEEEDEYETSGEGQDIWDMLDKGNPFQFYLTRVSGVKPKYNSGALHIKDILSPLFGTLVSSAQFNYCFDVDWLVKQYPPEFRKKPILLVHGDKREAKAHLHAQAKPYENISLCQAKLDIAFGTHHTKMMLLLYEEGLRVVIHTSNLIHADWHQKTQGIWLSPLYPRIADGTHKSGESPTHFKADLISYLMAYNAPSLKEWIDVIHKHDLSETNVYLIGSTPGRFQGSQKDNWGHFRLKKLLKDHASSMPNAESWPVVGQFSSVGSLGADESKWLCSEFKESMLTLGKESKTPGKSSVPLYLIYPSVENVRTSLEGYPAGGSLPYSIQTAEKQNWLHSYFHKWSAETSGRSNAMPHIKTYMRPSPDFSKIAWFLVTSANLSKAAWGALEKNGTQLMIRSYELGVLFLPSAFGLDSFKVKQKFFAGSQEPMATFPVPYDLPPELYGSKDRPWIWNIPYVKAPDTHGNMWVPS
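Signal: AlphaScreen proximity between streptavidin donor and anti-FITC acceptor beads on intact substrate. Reaction: Tdp1 1 nM, substrate 15 nM final, 5 min RT after 15 min compound preincubation.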
IL1B secr inh: inflammasome signaling inhibition, IL-1 beta readout. THP-1 LPS/ATP IL-1B secretion, AlphaLISA, 16 h; active compounds read low. activity change, % at 57.5 µM. 4.7% of 360,000 active. AID 743279; in the data active = activity change below about -50%; inconclusive = mostly about -30% to -49%; note: % is set by controls: 0 for no effect and ±100 for the full control effect
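THP-1 cells pretreated 1 hr with compounds (up to 57.5 uM final), then stimulated with LPS (250 ng/mL final) plus ATP (1.25 mM final); secreted IL-1B measured by AlphaLISA after 16 hr, decreased signal indicating inhibition.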
TGFb SMAD3 inh: inhibitors of TGF-b signaling; HepG2 CAGA-GFP TGF-b/SMAD3 reporter, GFP fluorescence, 18 h; TGF-beta stimulated, 500 pg/mL final; Potency, µM (titrated, usually from 46.1 µM), for inactives: at the top dose activity, negative = inhibition, most hits filed as inhibitors; 1.2% of 410,000 active; AID 588855; note: potency is the fitted concentration of half-maximal effect; % is set by controls: 0 for no effect and ±100 for the full control effect; nearly all actives have a fitted effect of over 65% in size
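Read-out: total well GFP (ex488/em500-530) summed from mean per-cell fluorescence. Cells: HEPG2 CAGA-GFP, 1% FBS DMEM, 18 h at 37 degrees C with 500 pg/mL final TGF-beta. Unstimulated wells served as the full-inhibition control; stimulated DMSO wells = 0%.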
Active calls of the source: *; i = inactive; ? = inconclusive; / = not tested or not shown; [ ] = remark or other dose. Unless noted, calls come from the whole dose curve; as a rule, active = well fitted curve in the direction sought with a large enough effect; inconclusive = small, poorly fitted or top-dose-only effect, or another doubt; inactive = no such curve, though single readings can be large; an effect the other way counts as inactive or inconclusive.

SMILES	DT40 TDP1 no CPT	DT40 TDP1 CPT	HepG2 tox	TDP1 inh	IL1B secr inh	TGFb SMAD3 inh
CN(C)c1ccc(-c2csc(C(C)(O)c3cccc(F)c3)n2)cc1 (centres undefined)	21µM*	13µM*	-17%	/	-17	?
COc1cccc(OCc2nc3ccccc3n2Cc2ccccc2C)c1	12µM*	21µM*	-30%	0%	/	?
O=C(O)CCc1cc(I)c(O)c(I)c1	-19%	-25%	/	6%	/	/
C=CCn1c(C)cc(C(=O)Cn2ncc(Cl)c(Cl)c2=O)c1C	4.1µM*	5.8µM*	-35%	-3%	-102*	-1%
CCOC(=O)CCCNC(=O)N1CCc2nc(-c3ccccc3)c3c(c2C1)CO[C@@H](C)C3	/	/	/	1%[12.3 µM]	/	/
CCOc1ccc(CNc2ncc(-c3ccccc3)n2C)cc1	?	-20%	-33%	/	-12	0%
CC(C)CCNS(=O)(=O)c1ccc(N2CCCCS2(=O)=O)cc1	9.2µM*	12µM*	-53%	1%	/	?
Cc1cc(C)n2nc(C(=O)OCC(=O)N(Cc3ccccc3)C(C)C)nc2n1	-13%	6%	0%	-6%	28	4%
CN(C)S(=O)(=O)c1cccc(NC(=S)N/N=C/c2cc(Br)ccc2O)c1	3.7µM*	2.6µM*	-37%	/	-73*	?
O=S1(=O)[C@H]2C[C@H](CO)O[C@@]2(CO)CN1Cc1ccc(-c2cccc(Cl)c2)cc1	?	21µM*	-31%	0%[56.1 µM]	-6	?
CSc1ccc(CNC(=O)CCn2ccc3cc(S(=O)(=O)N4CCCC4)ccc32)cc1	?	?	-11%	2%	-28	-2%
COCCCn1c(SCCc2ccccc2)nc2cc(OC)c(OC)cc2c1=N	13µM*	16µM*	-103%	12%	-17	?
O=C(OCC(=O)c1ccc(Cl)cc1Cl)c1cnccn1	-13%	-4%	-10%	4%	-8	-15%
CC(=O)NC(CCS(C)(=O)=O)C(=O)Nc1cccc(Cl)c1Cl (centres undefined)	1%	21%	-5%	7%	3	-7%
Cc1cccc(C)c1NC(=O)c1cccc2c1-c1ccccc1C2=O	?	?	-17%	5%	1	-2%
COc1ccc(-c2onc(C)c2C)cc1S(=O)(=O)Nc1ccc(OC(F)(F)F)cc1	?	?	-86%	3%	/	?
COc1ccc(N2CCN(c3ccc(S(=O)(=O)N(C(C)C)C(C)C)cn3)CC2)cc1	7.3µM*	4.6µM*	-13%	/	6	-3%
O=C(NCc1cccnc1)c1cc2nc(-c3cccs3)cc(C(F)(F)Cl)n2n1	?	?	0%	3%	-67*	11%
CN1/C(=C/C(=O)CSc2ccccc2C(=O)O)C(C)(C)c2ccccc21	9.2µM*	?	2%	4%	8	-2%
O=C(/C=C/c1ccco1)NC(=S)Nc1ccc(O)c(-c2nc3ccccc3s2)c1	21µM*	18µM*	-31%	-2%	26	-18%
Cc1ccc(Cc2c(-c3ccco3)nc3ccc(C)cn23)cc1	13µM*	16µM*	-53%	/	-10	?
CCC1CCCCN1CCCNC(=O)c1c(C)oc2ncn(CC(C)C)c(=O)c12 (centres undefined)	1%	2%	-12%	-7%	/	-19%
C=CCN(Cc1nc(-c2ccccc2)no1)C(=O)c1ccoc1C	?	29µM*	4%	6%	-7	1%
O=C(Nc1cccc(C(F)(F)F)c1)c1cc(-c2ccc(Cl)s2)nc2ccccc12	?	?	-10%	2%	/	-1%

Source: PubChem
